From publication PMC7862700, “An all-to-all approach to the identification of sequence-specific readers for epigenetic DNA modifications on cytosine”

Assays:
Experiment in all cases: DAPPL (digital affinity profiling via proximity ligation, sequencing); 10 mM Tris-HCl pH 7.5, 50 mM NaCl, 1 mM DTT, 4% glycerol, room temperature, 30 min; GST-TFs on glutathione beads, 16-mer random dsDNA library, 0.1% formaldehyde crosslink after washing; high values mean tight binding
[1] = molecular target: T1, FLI1 (Homo sapiens, UniProt Q01543 1-452); conditions: protein: recombinant; tags: N-terminal GST; dsDNA, one strand shown
T1 sequence: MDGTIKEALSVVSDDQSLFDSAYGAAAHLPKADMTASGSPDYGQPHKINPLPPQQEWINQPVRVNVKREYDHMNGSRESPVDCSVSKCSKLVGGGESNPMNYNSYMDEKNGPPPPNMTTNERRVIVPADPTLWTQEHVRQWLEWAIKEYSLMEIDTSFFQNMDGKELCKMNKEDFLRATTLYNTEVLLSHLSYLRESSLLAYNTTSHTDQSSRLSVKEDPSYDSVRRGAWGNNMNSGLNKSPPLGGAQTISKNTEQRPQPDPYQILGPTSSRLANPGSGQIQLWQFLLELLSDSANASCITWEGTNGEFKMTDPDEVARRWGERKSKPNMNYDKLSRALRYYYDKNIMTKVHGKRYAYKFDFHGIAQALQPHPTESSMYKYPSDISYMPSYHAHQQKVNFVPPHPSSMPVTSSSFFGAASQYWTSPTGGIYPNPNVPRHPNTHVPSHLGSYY
In short: (§1)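 Pools were built from human transcription factors expressed in yeast as GST fusions, captured on glutathione beads and DNA-barcoded, along with a tag-only sample. Incubation with 200 nmole of a 16-mer random double-stranded DNA library lasted 30 min at room temperature in Tris/NaCl/DTT/glycerol buffer, and was followed by washing, 0.1% formaldehyde crosslinking, proximity ligation, PCR amplification and Illumina NextSeq500 sequencing. Binding signal is the quotient of each hexamer's read frequency for a factor and its frequency for the tag-only sample.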

[2] = molecular target: T2, ELK1 (Homo sapiens, UniProt P19419 1-428); conditions: protein: recombinant; tags: N-terminal GST; dsDNA, one strand shown
T2 sequence: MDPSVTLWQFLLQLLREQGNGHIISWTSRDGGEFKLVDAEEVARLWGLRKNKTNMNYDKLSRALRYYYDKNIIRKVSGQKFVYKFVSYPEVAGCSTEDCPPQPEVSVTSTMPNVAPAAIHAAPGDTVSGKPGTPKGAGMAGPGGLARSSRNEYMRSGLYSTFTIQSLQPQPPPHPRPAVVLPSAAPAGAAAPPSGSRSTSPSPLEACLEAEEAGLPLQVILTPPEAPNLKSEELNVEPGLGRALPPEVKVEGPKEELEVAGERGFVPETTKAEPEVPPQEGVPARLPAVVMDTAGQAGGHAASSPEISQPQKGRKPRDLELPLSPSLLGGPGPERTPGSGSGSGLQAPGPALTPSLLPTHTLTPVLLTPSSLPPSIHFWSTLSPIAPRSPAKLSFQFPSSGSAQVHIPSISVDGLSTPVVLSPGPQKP
In short: as §1

[3] = molecular target: T3, GABPA (Homo sapiens, UniProt Q06546 1-454); conditions: protein: recombinant; tags: N-terminal GST; dsDNA, one strand shown
T3 sequence: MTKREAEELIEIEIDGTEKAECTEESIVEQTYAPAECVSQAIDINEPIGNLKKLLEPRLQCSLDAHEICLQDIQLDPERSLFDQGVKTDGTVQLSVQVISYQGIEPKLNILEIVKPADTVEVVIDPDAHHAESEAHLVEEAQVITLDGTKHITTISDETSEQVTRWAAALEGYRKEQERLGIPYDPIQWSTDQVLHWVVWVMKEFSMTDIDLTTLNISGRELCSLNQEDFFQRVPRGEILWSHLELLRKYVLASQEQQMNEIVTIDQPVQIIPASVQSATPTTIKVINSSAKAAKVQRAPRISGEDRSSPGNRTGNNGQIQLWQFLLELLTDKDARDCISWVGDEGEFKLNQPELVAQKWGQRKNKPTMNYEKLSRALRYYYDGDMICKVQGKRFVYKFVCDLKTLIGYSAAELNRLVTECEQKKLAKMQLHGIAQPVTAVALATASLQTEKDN
In short: as §1

[4] = molecular target: T4, ERG (Homo sapiens, UniProt P11308 1-479); conditions: protein: recombinant; tags: N-terminal GST; dsDNA, one strand shown
T4 sequence: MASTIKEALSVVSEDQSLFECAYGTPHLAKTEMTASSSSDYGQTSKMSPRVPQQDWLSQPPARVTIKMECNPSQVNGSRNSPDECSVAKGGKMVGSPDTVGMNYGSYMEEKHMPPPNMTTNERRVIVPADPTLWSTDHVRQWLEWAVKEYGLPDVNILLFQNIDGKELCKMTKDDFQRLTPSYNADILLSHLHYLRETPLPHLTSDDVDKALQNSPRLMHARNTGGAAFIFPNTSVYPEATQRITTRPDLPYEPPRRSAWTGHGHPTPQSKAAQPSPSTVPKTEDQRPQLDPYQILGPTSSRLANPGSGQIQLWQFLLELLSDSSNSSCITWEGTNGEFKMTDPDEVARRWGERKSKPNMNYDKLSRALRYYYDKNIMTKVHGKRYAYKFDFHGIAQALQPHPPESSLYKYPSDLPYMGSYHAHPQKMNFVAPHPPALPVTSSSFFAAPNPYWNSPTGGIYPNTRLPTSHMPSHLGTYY
In short: as §1

[5] = molecular target: ELF1 (Homo sapiens, UniProt P32519 1-619); conditions: protein: recombinant; tags: N-terminal GST; dsDNA, one strand shown
In short: as §1

[6] = molecular target: T5, EHF (Homo sapiens, UniProt Q9NZC4 1-300); conditions: protein: recombinant; tags: N-terminal GST; dsDNA, one strand shown
T5 sequence: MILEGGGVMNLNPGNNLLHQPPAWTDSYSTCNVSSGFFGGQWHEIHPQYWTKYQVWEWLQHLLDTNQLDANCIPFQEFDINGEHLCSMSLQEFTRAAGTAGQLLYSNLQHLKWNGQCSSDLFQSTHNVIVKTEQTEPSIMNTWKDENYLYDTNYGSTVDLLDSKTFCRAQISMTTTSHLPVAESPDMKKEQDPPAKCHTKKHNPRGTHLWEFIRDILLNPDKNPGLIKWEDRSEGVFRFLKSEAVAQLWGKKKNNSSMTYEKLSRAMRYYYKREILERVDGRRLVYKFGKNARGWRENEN
In short: as §1

[7] = molecular target: SPI1 (Homo sapiens, UniProt P17947 1-270); conditions: protein: recombinant; tags: N-terminal GST; dsDNA, one strand shown
In short: as §1

[8] = molecular target: SPIB (Homo sapiens, UniProt Q01892 1-262); conditions: protein: recombinant; tags: N-terminal GST; dsDNA, one strand shown
In short: as §1

[9] = molecular target: T6, ELK3 (Homo sapiens, UniProt P41970 1-407); conditions: protein: recombinant; tags: N-terminal GST; dsDNA, one strand shown
T6 sequence: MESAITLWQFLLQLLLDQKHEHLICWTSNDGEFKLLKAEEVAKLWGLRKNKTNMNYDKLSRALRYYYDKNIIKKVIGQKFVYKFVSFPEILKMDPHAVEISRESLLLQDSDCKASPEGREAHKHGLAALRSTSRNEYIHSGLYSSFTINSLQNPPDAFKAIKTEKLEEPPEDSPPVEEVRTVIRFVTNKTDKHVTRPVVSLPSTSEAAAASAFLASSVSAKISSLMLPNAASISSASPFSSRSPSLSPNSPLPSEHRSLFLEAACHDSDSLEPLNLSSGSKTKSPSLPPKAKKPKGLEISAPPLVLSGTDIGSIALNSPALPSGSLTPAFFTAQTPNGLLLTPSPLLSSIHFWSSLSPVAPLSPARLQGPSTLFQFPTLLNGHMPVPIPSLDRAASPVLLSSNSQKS
In short: as §1

[10] = molecular target: T7, FEV (Homo sapiens, UniProt Q99581 1-238); conditions: protein: recombinant; tags: N-terminal GST; dsDNA, one strand shown
T7 sequence: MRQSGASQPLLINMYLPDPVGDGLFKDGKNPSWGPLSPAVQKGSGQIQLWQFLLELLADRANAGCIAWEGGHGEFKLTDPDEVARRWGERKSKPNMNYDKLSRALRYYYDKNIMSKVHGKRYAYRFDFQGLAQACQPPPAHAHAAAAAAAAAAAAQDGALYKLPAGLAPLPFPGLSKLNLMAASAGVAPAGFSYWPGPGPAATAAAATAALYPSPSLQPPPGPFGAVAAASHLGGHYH
In short: as §1

[11] = molecular target: ETV5 (Homo sapiens, UniProt P41161 1-510); conditions: protein: recombinant; tags: N-terminal GST; dsDNA, one strand shown
In short: as §1

[12] = molecular target: HSF1 (Homo sapiens, UniProt Q00613 1-529); conditions: protein: recombinant; tags: N-terminal GST; chain copies: 3; dsDNA, one strand shown
In short: as §1

[13] = molecular target: T8, SPIC (Homo sapiens, UniProt Q8N5J4 1-248); conditions: protein: recombinant; tags: N-terminal GST; dsDNA, one strand shown
T8 sequence: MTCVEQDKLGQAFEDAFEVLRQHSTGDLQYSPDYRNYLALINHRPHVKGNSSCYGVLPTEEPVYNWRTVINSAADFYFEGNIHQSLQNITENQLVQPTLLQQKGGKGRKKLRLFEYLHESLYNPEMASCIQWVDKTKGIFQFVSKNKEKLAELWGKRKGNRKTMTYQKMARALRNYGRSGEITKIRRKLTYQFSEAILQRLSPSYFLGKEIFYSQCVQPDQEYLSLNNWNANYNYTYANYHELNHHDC
In short: as §1

[14] = molecular target: ELF4 (Homo sapiens, UniProt Q99607 1-663); conditions: protein: recombinant; tags: N-terminal GST; dsDNA, one strand shown
In short: as §1

[15] = molecular target: T9, ELK4 (Homo sapiens, UniProt P28324-2 1-405); conditions: protein: recombinant; tags: N-terminal GST; dsDNA, one strand shown
T9 sequence: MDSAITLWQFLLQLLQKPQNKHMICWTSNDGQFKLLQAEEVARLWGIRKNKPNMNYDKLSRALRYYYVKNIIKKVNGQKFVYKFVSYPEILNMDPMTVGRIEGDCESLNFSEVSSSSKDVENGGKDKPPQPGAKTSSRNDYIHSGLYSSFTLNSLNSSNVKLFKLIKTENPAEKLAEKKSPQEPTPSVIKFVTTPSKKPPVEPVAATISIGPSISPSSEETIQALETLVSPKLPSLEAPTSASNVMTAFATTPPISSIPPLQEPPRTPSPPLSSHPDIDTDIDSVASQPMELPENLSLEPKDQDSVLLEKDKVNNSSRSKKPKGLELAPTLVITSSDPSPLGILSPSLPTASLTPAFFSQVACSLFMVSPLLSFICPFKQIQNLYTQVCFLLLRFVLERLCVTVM
In short: as §1

[16] = molecular target: T10, ETV2 (Homo sapiens, UniProt O00321 1-342); conditions: protein: recombinant; tags: N-terminal GST; dsDNA, one strand shown
T10 sequence: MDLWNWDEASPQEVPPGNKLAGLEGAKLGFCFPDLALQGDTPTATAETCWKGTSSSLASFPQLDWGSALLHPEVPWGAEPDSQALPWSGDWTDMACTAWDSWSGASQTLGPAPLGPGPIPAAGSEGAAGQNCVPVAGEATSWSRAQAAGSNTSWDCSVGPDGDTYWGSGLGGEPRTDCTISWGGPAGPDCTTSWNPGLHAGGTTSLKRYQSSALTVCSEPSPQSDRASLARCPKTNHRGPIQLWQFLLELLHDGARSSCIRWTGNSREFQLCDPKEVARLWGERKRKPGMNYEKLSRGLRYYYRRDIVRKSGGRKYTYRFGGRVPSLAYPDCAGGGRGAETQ
In short: as §1

[17] = molecular target: T11, ELF3 (Homo sapiens, UniProt P78545 1-371); conditions: protein: recombinant; tags: N-terminal GST; dsDNA, one strand shown
T11 sequence: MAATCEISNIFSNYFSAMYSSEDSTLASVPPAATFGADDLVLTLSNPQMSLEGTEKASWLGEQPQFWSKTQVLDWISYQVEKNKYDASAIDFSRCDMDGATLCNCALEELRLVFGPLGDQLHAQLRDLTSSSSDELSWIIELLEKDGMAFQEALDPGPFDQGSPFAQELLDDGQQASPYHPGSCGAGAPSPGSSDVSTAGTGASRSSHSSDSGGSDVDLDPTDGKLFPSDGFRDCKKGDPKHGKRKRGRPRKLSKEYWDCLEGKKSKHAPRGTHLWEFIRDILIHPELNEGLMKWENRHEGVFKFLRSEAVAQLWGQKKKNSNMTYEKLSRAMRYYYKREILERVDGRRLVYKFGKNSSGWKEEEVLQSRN
In short: as §1

[18] = molecular target: CRX (Homo sapiens, UniProt O43186 1-299); conditions: protein: recombinant; tags: N-terminal GST; dsDNA, one strand shown
In short: as §1

ELF4, sequence (Q99607 whole entry): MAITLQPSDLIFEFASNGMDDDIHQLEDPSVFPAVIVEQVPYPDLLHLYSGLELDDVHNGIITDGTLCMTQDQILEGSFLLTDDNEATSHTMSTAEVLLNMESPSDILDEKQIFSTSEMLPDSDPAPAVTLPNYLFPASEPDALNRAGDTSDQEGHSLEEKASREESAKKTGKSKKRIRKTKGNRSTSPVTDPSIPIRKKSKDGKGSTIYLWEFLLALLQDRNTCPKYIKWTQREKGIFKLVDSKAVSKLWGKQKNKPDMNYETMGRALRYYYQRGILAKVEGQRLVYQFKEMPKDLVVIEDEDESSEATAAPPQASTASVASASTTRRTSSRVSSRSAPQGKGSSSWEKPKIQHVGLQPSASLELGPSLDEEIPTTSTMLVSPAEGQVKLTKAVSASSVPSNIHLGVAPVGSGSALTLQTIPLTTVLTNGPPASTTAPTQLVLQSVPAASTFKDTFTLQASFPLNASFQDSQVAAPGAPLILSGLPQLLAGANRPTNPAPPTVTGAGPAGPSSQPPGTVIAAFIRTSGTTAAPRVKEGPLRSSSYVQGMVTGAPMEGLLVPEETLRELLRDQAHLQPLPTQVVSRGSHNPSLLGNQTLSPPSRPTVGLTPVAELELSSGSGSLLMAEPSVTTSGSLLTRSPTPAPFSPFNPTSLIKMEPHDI
CRX, sequence (O43186 whole entry): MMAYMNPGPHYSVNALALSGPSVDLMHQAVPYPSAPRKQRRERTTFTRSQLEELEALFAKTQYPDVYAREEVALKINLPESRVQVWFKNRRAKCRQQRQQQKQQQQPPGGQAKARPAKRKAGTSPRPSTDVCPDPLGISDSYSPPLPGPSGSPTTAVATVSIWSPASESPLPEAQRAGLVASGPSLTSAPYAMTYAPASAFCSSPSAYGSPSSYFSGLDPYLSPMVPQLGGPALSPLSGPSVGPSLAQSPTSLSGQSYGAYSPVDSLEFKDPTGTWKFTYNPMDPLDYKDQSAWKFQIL
SPIB, sequence (Q01892 whole entry): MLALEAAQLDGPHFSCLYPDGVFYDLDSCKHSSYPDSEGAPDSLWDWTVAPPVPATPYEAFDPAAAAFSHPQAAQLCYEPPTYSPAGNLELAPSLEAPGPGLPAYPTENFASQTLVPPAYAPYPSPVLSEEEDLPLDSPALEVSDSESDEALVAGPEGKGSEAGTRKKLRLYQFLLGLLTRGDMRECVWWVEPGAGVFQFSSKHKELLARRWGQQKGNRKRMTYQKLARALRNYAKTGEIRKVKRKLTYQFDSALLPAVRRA
HSF1, sequence (Q00613 whole entry): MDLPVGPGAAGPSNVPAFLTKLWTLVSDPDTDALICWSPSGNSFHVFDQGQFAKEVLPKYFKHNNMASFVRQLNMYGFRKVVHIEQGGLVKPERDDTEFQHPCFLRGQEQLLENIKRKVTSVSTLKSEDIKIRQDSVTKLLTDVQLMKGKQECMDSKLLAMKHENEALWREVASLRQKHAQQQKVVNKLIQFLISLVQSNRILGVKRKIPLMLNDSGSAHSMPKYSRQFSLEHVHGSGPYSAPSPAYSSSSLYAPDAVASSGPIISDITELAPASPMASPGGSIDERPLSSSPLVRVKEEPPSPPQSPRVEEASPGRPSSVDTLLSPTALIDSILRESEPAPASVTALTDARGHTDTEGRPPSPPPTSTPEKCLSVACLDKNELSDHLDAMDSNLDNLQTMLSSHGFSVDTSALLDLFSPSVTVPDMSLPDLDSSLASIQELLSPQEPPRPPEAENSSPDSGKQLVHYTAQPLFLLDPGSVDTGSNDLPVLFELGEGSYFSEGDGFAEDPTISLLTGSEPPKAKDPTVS
ELF1, sequence (P32519 whole entry): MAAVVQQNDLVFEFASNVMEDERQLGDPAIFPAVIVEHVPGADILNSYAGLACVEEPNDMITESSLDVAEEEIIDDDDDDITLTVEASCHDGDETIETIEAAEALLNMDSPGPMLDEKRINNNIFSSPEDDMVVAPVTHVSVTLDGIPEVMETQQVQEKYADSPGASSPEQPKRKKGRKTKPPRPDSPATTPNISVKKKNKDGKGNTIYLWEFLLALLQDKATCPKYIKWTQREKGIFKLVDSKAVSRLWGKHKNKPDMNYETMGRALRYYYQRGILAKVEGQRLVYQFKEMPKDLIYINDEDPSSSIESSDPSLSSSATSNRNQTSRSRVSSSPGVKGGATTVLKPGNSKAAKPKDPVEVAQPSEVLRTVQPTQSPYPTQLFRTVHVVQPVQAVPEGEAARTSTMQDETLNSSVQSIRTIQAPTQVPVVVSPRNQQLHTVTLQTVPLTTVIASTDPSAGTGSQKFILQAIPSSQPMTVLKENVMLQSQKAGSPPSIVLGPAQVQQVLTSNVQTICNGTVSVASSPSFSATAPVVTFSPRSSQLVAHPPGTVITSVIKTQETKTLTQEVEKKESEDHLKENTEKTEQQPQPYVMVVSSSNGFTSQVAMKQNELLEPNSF
ETV5, sequence (P41161 whole entry): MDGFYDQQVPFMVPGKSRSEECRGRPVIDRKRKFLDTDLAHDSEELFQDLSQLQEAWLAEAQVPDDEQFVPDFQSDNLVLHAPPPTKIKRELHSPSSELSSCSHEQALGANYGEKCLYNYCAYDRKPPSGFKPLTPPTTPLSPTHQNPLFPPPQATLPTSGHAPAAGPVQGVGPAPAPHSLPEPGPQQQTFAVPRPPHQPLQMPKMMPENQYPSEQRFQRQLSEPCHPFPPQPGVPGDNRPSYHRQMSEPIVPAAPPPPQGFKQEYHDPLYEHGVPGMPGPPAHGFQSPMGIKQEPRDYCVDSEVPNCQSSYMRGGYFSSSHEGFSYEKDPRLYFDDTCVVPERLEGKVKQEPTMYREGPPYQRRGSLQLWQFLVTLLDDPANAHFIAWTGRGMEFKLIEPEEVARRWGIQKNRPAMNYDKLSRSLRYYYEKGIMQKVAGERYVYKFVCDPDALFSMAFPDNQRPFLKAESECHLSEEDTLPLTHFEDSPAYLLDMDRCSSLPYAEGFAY

TCCCAG
binding signal [1]: 1.05 fold enrichment (6-mer frequency, TF over GST control) | binding signal [2]: 1.09 fold enrichment (6-mer frequency, TF over GST control) | binding signal [3]: 1.08 fold enrichment (6-mer frequency, TF over GST control) | binding signal [4]: 1.07 fold enrichment (6-mer frequency, TF over GST control) | binding signal [5]: 1.08 fold enrichment (6-mer frequency, TF over GST control) | binding signal [6]: 1.1 fold enrichment (6-mer frequency, TF over GST control) | binding signal [7]: 1.11 fold enrichment (6-mer frequency, TF over GST control) | binding signal [8]: 1.08 fold enrichment (6-mer frequency, TF over GST control) | binding signal [9]: 1.11 fold enrichment (6-mer frequency, TF over GST control) | binding signal [10]: 1.08 fold enrichment (6-mer frequency, TF over GST control) | binding signal [11]: 1.06 fold enrichment (6-mer frequency, TF over GST control) | binding signal [12]: 1.16 fold enrichment (6-mer frequency, TF over GST control) | binding signal [13]: 1.01 fold enrichment (6-mer frequency, TF over GST control) | binding signal [14]: 1.15 fold enrichment (6-mer frequency, TF over GST control) | binding signal [15]: 1.25 fold enrichment (6-mer frequency, TF over GST control) | binding signal [16]: 1.02 fold enrichment (6-mer frequency, TF over GST control) | binding signal [17]: 1.14 fold enrichment (6-mer frequency, TF over GST control) | binding signal [18]: 1.19 fold enrichment (6-mer frequency, TF over GST control)
